Assay results published in article PMC4336329 (PLoS ONE, 2015).
Out of some 310,000 compounds screened, about 14,000 (4.5%) showed an effect of 50% or more. Effects have a minus sign here. The sample as a whole holds a higher share of strong results than the screen did.

The compounds below were run against human ether-à-go-go-related gene (hERG) potassium channel (human, UniProt Q12809) (assay: primary screen, population patch clamp on CHO cells stably expressing hERG; higher = less effect of the substance).
human ether-à-go-go-related gene (hERG) potassium channel, sequence (Q12809 whole entry, looked up): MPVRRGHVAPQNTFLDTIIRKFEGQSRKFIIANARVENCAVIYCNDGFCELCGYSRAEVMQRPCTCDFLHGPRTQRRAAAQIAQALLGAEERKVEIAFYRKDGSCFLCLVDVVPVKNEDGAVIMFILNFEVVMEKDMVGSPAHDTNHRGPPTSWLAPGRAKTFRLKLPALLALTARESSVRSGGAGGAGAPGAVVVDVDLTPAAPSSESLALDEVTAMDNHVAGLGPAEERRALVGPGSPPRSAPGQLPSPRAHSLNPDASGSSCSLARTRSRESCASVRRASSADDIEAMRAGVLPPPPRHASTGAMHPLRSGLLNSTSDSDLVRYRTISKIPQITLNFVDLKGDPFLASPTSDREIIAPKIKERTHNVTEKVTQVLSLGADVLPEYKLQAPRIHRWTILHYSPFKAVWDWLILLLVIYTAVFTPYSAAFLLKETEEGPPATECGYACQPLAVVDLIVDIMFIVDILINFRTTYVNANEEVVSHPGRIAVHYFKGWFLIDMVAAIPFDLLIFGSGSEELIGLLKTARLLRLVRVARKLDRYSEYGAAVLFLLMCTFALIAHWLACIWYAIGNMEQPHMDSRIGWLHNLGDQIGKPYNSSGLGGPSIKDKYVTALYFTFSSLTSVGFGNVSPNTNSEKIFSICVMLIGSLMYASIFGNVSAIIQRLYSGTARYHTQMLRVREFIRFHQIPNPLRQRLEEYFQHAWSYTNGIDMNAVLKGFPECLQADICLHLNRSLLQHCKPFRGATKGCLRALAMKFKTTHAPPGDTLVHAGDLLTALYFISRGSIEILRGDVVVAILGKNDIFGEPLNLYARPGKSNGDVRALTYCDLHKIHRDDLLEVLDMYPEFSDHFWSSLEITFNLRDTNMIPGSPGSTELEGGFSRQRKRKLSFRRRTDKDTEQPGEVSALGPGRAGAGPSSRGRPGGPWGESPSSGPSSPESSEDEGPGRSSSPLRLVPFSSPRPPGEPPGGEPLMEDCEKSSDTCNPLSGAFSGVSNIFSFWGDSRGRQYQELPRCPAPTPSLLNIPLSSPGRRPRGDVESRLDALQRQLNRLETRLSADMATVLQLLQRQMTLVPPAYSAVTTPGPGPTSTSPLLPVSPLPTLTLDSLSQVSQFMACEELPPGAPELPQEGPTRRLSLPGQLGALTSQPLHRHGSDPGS
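Also: peak tail current of the secondary pulse compared with the same well before compound.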

Question: For CCC(C)NC(=O)c1ccc(C(=O)c2ccccc2)cc1 (stereo not drawn), which “hERG current change (%, negative = inhibition) at 10uM” value is on record?
Answer: Its value is 12.7%.

Question: With c1ccc2c(c1)CCCN2Cc1nnnn1CC1CCCO1 (stereo not drawn) as the compound, how does the “hERG current change (%, negative = inhibition) at 10uM” value read?
Answer: The value was 7.06%.

Question: O=C(Nc1nccs1)C1CCCN(S(=O)(=O)c2cccc3cccnc23)C1 (stereo not drawn) was tested. Which “hERG current change (%, negative = inhibition) at 10uM” value did it give?
Answer: Its value is -3.72%.

Question: Which “hERG current change (%, negative = inhibition) at 10uM” value does the source give for O=C(N/N=C/c1ccncc1)c1cc(-c2ccc(Br)s2)[nH]n1 here?
Answer: The value was -12.4%.

Question: How did the “hERG current change (%, negative = inhibition) at 10uM” value turn out when Cc1cc2cc3c(cc2nc1SCC(=O)N1CCN(C(=O)c2ccco2)CC1)OCO3 was run?
Answer: Its value is -35.3%.

Question: Cc1ccc(NC(=O)c2cccc(S(=O)(=O)N3CCCC3)c2)nc1 was tested. Which “hERG current change (%, negative = inhibition) at 10uM” value did it give?
Answer: The value was -7.18%.

Question: How did the “hERG current change (%, negative = inhibition) at 10uM” value turn out when COc1ccc(S(=O)(=O)N(CC(=O)NCCCN(C)C)c2ccc(C)cc2)cc1OC was run?
Answer: The value was -56.6%.

Question: With CN1C(=O)c2cccc(NC(=O)CCc3ccccc3)c2C1=O as the compound, how does the “hERG current change (%, negative = inhibition) at 10uM” value read?
Answer: Its value is -19.6%.

Question: For Cc1cc(N=Nc2ccc(Cl)cc2)cc(CN2CCOCC2)c1O, which “hERG current change (%, negative = inhibition) at 10uM” value is on record?
Answer: Its value is 11.6%.

Question: Which “hERG current change (%, negative = inhibition) at 10uM” value does the source give for CSc1ncccc1C(=O)OCC(=O)Nc1ccc2c(c1)CCC2 here?
Answer: The value was 9.67%.

Question: With CC(C)(C)C(=O)NC1CCN(C(=O)N2CCCC2)CC1 as the compound, how does the “hERG current change (%, negative = inhibition) at 10uM” value read?
Answer: The value was 10.2%.

Question: How did the “hERG current change (%, negative = inhibition) at 10uM” value turn out when O=C(Cc1ccsc1)NNC(=O)c1ccccc1O was run?
Answer: The value was 7.87%.

Question: With CCOc1ccccc1NC(=O)CCCCCN1C(=O)[C@@H]2Cc3ccccc3CN2C1=O as the compound, how does the “hERG current change (%, negative = inhibition) at 10uM” value read?
Answer: Its value is -42.6%.

Question: With CN(C)S(=O)(=O)c1ccc(C(=O)NCC2(N3CCCCC3)CCCCC2)cc1 as the compound, how does the “hERG current change (%, negative = inhibition) at 10uM” value read?
Answer: The value was -1.46%.

Question: How did the “hERG current change (%, negative = inhibition) at 10uM” value turn out when CCOc1ccccc1NS(=O)(=O)c1csc(C(N)=O)c1 was run?
Answer: Its value is 11.7%.

Question: O=c1cc(CCl)[nH]c2nc3ccccc3n12 was tested. Which “hERG current change (%, negative = inhibition) at 10uM” value did it give?
Answer: The value was -6.02%.

Question: Which “hERG current change (%, negative = inhibition) at 10uM” value does the source give for c1cnc(N2CCN(c3nc4ccccc4n4cnnc34)CC2)nc1 here?
Answer: The value was -27.6%.

Question: Which “hERG current change (%, negative = inhibition) at 10uM” value does the source give for Cc1cc(C)c(NC(=O)COC(=O)c2c(C)noc2C)c(Cl)c1 here?
Answer: The value was 13.8%.

Question: COc1cccc(CN2C(=O)CCC2(C)C(=O)NC2CCCCC2)c1 (stereo not drawn) was tested. Which “hERG current change (%, negative = inhibition) at 10uM” value did it give?
Answer: The value was 12.9%.

Question: With O=C(Nc1nccs1)C1CCN(S(=O)(=O)c2ccccc2)CC1 as the compound, how does the “hERG current change (%, negative = inhibition) at 10uM” value read?
Answer: The value was -14.1%.

Question: With Cc1cc(N2CCC(C(=O)NCC3CC3)CC2)nc(-c2ccccc2)n1 as the compound, how does the “hERG current change (%, negative = inhibition) at 10uM” value read?
Answer: The value was -73.1%.

Question: Which “hERG current change (%, negative = inhibition) at 10uM” value does the source give for CN=C(Nc1cc(C)nn1-c1ccccc1)c1ccc(F)cc1 here?
Answer: The value was -9.94%.

Question: How did the “hERG current change (%, negative = inhibition) at 10uM” value turn out when COC(=O)CN(C)C(=O)CC1C(=O)NCCN1CC(C)(C)C (stereo not drawn) was run?
Answer: The value was 22.8%.

Question: For COc1ccc(C2c3ccc4ccccc4c3Oc3ncn(CCCN(C)C)c(=N)c32)cc1 (stereo not drawn), which “hERG current change (%, negative = inhibition) at 10uM” value is on record?
Answer: Its value is -76.4%.
